# Measured values taken from ChEMBL document CHEMBL2218924, “A broad activity screen in support of a chemogenomic map for kinase signalling research and drug discovery” (Biochem J, 2013).
# Tests used:
# [1] = target: Serine/threonine-protein kinase PAK 5 (Homo sapiens) (UniProt Q9P286); details: at 1 µM
# [2] = target: Serine/threonine-protein kinase PAK 5 (Homo sapiens) (UniProt Q9P286); details: at 10 µM
# [3] = target: Serine/threonine-protein kinase PAK 6 (Homo sapiens) (UniProt Q9NQU5); details: at 1 µM
# [4] = target: Serine/threonine-protein kinase PAK 6 (Homo sapiens) (UniProt Q9NQU5); details: at 10 µM
# [5] = target: PAS domain-containing serine/threonine-protein kinase (Homo sapiens) (UniProt Q96RG2); details: at 1 µM
# [6] = target: PAS domain-containing serine/threonine-protein kinase (Homo sapiens) (UniProt Q96RG2); details: at 10 µM
# [7] = target: Activated CDC42 kinase 1 (Homo sapiens) (UniProt Q07912); details: at 1 µM
# [8] = target: Activated CDC42 kinase 1 (Homo sapiens) (UniProt Q07912); details: at 10 µM
# [9] = target: ALK tyrosine kinase receptor (Homo sapiens) (UniProt Q9UM73); details: at 1 µM
# [10] = target: ALK tyrosine kinase receptor (Homo sapiens) (UniProt Q9UM73); details: at 10 µM
# [11] = target: T1, Activin receptor type-1B (Homo sapiens) (UniProt P36896); details: at 1 µM
# T1 sequence (whole entry): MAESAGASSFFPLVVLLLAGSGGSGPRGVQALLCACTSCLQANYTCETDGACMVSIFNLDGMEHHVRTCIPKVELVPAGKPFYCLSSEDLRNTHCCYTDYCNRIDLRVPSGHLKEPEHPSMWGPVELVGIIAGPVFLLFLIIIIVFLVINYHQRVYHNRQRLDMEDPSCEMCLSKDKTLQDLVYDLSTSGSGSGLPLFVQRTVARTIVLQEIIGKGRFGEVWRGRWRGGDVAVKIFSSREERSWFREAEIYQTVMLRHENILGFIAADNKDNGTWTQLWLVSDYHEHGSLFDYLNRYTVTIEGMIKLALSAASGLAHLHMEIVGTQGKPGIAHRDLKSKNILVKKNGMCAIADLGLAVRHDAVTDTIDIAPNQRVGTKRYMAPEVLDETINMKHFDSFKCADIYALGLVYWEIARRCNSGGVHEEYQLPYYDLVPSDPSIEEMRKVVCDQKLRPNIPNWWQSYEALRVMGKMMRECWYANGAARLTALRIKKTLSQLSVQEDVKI
# [12] = target: T1, Activin receptor type-1B (Homo sapiens); details: at 10 µM
# [13] = target: T2, AMP-activated protein kinase (AMPK) alpha-1/beta-1/gamma-1 (Homo sapiens) (UniProt P54619+Q9Y478+Q13131); details: at 1 µM
# [14] = target: T2, AMP-activated protein kinase (AMPK) alpha-1/beta-1/gamma-1 (Homo sapiens); details: at 10 µM
# [15] = target: T3, AMP-activated protein kinase, AMPK (Homo sapiens) (UniProt P54646+O43741+P54619+Q9UGJ0+Q9Y478+Q13131+Q9UGI9); details: at 1 µM
# [16] = target: T3, AMP-activated protein kinase, AMPK (Homo sapiens); details: at 10 µM
# [17] = target: T4, NUAK family SNF1-like kinase 1 (Homo sapiens) (UniProt O60285); details: at 1 µM
# T4 sequence (whole entry): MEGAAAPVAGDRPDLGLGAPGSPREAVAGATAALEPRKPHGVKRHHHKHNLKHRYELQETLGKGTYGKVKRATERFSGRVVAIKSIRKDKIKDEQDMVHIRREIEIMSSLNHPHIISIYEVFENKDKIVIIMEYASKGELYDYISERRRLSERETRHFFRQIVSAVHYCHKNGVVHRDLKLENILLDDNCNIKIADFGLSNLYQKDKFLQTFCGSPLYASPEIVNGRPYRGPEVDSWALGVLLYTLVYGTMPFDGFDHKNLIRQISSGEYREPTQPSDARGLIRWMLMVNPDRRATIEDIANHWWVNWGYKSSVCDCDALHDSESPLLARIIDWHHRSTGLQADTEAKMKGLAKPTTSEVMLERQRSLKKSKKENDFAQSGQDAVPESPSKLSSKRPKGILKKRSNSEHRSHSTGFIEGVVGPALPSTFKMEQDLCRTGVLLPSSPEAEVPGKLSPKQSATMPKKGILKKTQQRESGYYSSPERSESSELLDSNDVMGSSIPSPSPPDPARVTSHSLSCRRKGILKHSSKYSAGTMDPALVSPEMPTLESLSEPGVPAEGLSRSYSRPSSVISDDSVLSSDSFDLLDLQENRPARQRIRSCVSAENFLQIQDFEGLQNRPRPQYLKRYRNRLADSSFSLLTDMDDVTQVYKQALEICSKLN
# [18] = target: T4, NUAK family SNF1-like kinase 1 (Homo sapiens); details: at 10 µM
# [19] = target: T5, Mitogen-activated protein kinase kinase kinase 5 (Homo sapiens) (UniProt Q99683); details: at 1 µM
# T5 sequence (whole entry): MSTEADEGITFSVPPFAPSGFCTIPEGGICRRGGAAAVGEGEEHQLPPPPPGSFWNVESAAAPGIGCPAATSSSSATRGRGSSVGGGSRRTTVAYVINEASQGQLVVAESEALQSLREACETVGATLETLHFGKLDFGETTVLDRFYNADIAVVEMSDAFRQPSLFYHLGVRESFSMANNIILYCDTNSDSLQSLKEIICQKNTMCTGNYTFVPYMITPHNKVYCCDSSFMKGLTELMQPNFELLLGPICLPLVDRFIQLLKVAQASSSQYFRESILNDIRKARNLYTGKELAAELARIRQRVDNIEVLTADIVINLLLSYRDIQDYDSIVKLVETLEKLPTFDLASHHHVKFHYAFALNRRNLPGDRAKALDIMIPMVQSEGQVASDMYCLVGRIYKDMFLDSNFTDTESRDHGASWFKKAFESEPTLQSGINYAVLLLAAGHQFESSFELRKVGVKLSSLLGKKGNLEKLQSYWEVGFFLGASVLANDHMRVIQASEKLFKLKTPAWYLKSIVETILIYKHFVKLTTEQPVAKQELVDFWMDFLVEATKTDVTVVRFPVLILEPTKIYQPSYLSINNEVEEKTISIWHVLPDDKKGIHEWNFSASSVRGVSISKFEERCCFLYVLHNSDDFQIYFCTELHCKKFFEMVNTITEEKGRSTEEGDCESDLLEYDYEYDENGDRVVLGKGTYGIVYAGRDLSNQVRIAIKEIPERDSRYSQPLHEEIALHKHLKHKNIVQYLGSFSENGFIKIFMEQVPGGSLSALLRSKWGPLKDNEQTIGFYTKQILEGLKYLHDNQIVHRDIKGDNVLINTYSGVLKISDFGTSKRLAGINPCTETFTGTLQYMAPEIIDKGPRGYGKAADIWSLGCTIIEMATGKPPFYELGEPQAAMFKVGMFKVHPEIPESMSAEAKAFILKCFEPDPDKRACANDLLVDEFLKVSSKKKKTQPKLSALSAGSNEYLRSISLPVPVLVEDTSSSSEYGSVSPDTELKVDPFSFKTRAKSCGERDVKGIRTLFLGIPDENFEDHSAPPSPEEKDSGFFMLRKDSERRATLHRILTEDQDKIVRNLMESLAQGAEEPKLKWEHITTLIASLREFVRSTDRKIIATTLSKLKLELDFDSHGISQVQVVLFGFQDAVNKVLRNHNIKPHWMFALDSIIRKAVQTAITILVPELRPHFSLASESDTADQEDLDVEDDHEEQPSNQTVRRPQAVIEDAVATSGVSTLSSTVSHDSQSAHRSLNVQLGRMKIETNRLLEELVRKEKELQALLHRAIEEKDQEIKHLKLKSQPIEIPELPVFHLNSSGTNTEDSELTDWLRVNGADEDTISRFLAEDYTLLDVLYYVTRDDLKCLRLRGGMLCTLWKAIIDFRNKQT
# [20] = target: Platelet-derived growth factor receptor alpha (Homo sapiens) (UniProt P16234); details: at 1 µM
# T2 sequence (P54619 whole entry): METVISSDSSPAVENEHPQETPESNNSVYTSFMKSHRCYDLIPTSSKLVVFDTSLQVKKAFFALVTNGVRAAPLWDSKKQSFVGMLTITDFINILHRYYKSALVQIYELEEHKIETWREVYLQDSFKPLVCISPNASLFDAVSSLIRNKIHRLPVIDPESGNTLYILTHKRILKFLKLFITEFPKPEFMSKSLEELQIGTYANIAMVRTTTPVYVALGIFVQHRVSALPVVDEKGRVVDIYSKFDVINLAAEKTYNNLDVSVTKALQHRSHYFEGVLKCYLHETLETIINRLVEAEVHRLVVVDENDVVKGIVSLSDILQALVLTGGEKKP
# T2 sequence (Q13131 whole entry partner): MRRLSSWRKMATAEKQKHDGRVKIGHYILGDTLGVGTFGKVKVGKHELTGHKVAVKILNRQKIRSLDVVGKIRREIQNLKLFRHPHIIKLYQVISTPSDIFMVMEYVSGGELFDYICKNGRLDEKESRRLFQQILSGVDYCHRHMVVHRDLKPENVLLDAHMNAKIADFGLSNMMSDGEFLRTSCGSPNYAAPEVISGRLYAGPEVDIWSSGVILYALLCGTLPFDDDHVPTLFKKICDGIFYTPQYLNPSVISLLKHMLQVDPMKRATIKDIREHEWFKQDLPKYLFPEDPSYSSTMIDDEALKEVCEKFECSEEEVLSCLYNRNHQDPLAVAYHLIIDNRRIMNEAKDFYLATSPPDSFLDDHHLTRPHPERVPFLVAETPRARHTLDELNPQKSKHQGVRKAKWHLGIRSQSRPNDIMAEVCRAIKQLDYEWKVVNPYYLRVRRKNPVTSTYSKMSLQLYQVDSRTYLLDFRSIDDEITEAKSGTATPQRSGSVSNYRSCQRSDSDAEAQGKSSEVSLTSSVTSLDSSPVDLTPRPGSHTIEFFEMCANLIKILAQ
# T2 sequence (Q9Y478 2-270 partner limits assumed): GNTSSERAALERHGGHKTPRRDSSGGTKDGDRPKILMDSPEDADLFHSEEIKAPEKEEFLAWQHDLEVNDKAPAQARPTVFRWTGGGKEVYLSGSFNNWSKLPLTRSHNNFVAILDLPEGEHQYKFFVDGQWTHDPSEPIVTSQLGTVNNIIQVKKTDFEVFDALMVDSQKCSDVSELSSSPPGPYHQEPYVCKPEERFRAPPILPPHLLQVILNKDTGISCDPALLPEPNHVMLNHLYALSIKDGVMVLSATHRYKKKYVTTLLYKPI
# PAS domain-containing serine/threonine-protein kinase (Homo sapiens), sequence (Q96RG2 whole entry, the tested form may be a part): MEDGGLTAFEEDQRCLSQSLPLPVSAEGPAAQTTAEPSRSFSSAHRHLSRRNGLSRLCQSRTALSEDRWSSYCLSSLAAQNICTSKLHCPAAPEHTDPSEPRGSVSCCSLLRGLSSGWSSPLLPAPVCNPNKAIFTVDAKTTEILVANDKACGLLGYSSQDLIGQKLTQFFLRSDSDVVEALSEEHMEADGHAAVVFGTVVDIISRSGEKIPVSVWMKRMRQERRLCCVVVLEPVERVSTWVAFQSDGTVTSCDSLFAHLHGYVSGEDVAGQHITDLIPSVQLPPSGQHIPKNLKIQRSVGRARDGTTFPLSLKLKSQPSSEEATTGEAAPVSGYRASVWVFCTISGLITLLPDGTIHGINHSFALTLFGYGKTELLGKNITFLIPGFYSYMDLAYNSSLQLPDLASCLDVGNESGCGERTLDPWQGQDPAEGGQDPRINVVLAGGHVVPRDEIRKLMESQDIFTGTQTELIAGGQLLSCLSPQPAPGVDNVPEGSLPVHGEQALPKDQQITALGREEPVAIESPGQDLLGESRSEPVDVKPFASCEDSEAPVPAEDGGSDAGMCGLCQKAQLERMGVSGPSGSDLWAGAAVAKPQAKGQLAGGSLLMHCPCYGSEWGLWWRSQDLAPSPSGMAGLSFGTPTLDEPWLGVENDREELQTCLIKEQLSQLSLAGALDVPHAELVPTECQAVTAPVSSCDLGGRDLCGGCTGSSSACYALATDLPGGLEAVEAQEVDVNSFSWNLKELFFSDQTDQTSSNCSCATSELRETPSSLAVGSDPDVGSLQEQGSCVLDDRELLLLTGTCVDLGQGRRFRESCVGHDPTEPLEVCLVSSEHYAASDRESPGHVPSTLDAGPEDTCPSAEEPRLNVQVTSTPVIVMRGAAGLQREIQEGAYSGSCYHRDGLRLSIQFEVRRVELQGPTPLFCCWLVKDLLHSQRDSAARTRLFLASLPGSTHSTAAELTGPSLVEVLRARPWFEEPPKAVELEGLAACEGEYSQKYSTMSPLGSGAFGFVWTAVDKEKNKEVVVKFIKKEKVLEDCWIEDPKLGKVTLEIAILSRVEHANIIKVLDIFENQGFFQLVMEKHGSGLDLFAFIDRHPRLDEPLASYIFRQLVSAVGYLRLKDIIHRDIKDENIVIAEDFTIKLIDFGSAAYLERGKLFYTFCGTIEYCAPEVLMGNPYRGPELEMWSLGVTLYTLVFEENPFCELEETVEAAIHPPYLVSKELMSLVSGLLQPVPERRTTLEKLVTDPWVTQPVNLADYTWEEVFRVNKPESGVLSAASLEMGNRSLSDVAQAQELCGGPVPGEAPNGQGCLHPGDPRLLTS
# ALK tyrosine kinase receptor (Homo sapiens), sequence (Q9UM73 19-1620 limits assumed): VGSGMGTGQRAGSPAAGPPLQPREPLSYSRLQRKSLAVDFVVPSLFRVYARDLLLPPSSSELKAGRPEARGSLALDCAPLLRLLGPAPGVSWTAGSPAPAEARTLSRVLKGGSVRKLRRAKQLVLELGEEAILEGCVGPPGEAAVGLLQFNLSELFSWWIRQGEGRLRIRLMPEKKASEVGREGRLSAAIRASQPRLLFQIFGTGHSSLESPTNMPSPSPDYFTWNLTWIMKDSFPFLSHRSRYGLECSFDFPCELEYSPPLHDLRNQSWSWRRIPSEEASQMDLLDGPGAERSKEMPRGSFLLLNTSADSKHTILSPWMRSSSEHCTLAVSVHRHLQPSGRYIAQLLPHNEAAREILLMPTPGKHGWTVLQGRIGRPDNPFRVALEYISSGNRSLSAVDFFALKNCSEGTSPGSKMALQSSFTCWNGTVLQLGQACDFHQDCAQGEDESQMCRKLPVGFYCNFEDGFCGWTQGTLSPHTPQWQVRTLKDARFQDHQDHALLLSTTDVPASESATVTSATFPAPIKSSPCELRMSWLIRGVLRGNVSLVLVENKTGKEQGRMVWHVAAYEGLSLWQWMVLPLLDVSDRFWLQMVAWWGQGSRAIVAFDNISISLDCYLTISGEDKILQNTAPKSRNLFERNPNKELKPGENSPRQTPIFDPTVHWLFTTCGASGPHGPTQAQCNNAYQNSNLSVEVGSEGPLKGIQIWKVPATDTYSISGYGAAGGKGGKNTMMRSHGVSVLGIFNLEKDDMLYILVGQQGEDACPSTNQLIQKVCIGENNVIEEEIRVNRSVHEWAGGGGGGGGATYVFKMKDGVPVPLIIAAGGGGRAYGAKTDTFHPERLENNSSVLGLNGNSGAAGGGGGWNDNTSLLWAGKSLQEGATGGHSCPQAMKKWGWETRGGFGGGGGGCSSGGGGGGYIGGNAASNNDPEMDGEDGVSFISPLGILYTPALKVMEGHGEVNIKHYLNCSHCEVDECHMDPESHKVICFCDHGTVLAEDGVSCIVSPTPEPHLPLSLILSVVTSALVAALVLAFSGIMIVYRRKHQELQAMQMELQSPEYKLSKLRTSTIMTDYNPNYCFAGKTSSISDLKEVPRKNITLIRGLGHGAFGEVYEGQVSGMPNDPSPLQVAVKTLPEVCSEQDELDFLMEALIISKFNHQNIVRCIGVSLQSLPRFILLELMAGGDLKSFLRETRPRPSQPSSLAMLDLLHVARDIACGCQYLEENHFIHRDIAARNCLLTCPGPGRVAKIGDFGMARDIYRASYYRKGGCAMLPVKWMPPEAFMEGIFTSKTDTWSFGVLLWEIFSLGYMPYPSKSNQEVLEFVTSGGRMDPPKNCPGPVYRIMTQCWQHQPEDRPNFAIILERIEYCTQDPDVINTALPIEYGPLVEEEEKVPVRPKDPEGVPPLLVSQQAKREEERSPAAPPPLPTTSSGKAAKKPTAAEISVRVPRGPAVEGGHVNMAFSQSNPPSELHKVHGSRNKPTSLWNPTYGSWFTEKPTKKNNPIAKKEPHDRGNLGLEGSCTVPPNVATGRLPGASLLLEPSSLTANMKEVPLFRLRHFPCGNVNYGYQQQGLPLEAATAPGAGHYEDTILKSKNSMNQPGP
# Serine/threonine-protein kinase PAK 5 (Homo sapiens), sequence (Q9P286 whole entry, looked up): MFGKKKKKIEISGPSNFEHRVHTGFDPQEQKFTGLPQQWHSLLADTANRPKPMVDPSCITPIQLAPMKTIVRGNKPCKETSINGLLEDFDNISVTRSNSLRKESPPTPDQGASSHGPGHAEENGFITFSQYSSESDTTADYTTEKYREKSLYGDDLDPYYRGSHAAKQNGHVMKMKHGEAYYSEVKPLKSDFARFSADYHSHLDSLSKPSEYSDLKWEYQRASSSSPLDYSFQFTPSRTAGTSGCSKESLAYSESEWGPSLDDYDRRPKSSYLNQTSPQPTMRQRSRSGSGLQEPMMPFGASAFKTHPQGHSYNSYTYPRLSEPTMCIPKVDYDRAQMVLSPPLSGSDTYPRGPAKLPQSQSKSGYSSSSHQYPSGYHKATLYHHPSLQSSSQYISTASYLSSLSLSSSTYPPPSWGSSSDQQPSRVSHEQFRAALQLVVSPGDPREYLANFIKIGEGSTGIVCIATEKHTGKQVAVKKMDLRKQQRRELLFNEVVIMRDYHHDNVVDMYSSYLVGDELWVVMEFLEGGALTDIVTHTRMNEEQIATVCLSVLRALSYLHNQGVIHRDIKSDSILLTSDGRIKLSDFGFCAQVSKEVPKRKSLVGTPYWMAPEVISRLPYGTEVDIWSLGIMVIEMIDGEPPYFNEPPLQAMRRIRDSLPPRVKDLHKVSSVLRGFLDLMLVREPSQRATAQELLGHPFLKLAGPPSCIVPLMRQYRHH
smiles,measurement,setting,value
COc1cc2ncnc(Nc3ccc(OCc4ccccc4)cc3)c2cc1OC,residual activity,[1],83%
same,residual activity,[2],79%
same,residual activity,[3],100%
same,residual activity,[4],103%
same,residual activity,[5],107%
same,residual activity,[6],71%
same,residual activity,[7],22%
same,residual activity,[8],10%
same,residual activity,[9],86%
same,residual activity,[10],76%
same,residual activity,[11],135%
same,residual activity,[12],119%
same,residual activity,[13],108%
same,residual activity,[14],99%
same,residual activity,[15],119%
same,residual activity,[16],82%
same,residual activity,[17],107%
same,residual activity,[18],90%
same,residual activity,[19],92%
same,residual activity,[20],95%
CCc1nc(-c2ccc(OC)cc2)[nH]c1-c1ccncc1,residual activity,[1],111%
same,residual activity,[2],105%
same,residual activity,[5],128%
same,residual activity,[8],69%
same,residual activity,[13],101%
same,residual activity,[20],114%
Nc1ccc2ncnc(NCCc3ccc(Oc4ccccc4)cc3)c2c1,residual activity,[5],107%
NC(=O)c1ccc2[nH]c(-c3ccc(Oc4ccc(Cl)cc4)cc3)nc2c1,residual activity,[5],134%
O=C1c2ccccc2-c2nc3nnnn3nc21,residual activity,[1],80%
same,residual activity,[2],74%
same,residual activity,[3],112%
same,residual activity,[4],112%
same,residual activity,[7],109%
same,residual activity,[8],80%
same,residual activity,[15],122%
same,residual activity,[16],75%
same,residual activity,[19],107%
same,residual activity,[20],128%
COc1cc(OC)c(/C=C2\C(=O)Nc3ccccc32)c(OC)c1,residual activity,[1],96%
same,residual activity,[2],93%
same,residual activity,[4],93%
same,residual activity,[5],92%
same,residual activity,[7],71%
same,residual activity,[8],56%
same,residual activity,[9],89%
same,residual activity,[10],75%
same,residual activity,[13],104%
same,residual activity,[14],82%
same,residual activity,[16],95%
same,residual activity,[17],102%
same,residual activity,[18],84%
same,residual activity,[19],91%
same,residual activity,[20],82%
O=c1cc(N2CCOCC2)oc2c(-c3ccccc3)cccc12,residual activity,[5],125%
COc1ccc2c(c[n+](C)c3c4cc5c(cc4ccc23)OCO5)c1OC,residual activity,[2],87%
same,residual activity,[3],99%
same,residual activity,[4],61%
same,residual activity,[5],70%
same,residual activity,[6],61%
same,residual activity,[7],84%
same,residual activity,[8],68%
same,residual activity,[10],65%
same,residual activity,[11],132%
same,residual activity,[12],94%
same,residual activity,[13],96%
same,residual activity,[14],66%
same,residual activity,[15],89%
same,residual activity,[16],60%
CCC(=O)Nc1ccc2ncnc(Nc3cccc(Br)c3)c2c1,residual activity,[5],85%
COc1cc2nccc(Oc3ccc(NC(=O)Nc4cc(C)on4)c(Cl)c3)c2cc1OC,residual activity,[5],100%
COc1ccc(Cl)cc1NC(=O)Nc1cc(C)nc2ccccc12,residual activity,[5],98%
CN[C@@H]1C[C@H]2O[C@@](C)([C@@H]1OC)n1c3ccccc3c3c4c(c5c6ccccc6n2c5c31)C(=O)NC4,residual activity,[9],0%
same,residual activity,[10],1%
same,residual activity,[17],8%
same,residual activity,[18],1%
